# Among all 48,000 compounds or so, about 13,000 (27%) showed an effect of 50% or more. The list shows a part of the results.
# System: Wolbachia pipientis
# Assay: Anti-Wolbachia Cell-Based Screen
# Type: functional
# Parameters: scale not given: in the data most compounds retested in dose-response had high values
# Conditions: 5 µM
row,Structure (SMILES),Percent Effect [%]
1,O=C(CS(=O)(=O)c1ncccc1Cl)NC1CCCc2ccccc21 (stereo not given),0.01745
2,COc1cccc(S(=O)(=O)NC(=O)CCC2CCCC2)c1,93.05
3,Cc1ccc(NC2CCN(C(=O)c3cccc4ncccc34)CC2)nn1,0.6647
4,CCC(NC(=O)Cn1ccc(=O)n(C)c1=O)c1ccc(OC)cc1 (stereo not given),1.056
5,COCC(C)(O)CNC(=O)COc1ccccc1OC (stereo not given),1.741
6,CC(C)C[C@H](N)COc1cccc(F)c1Oc1ccccc1,86.38
7,O=C(CCCc1ccccn1)N1CCOc2ccc(F)cc21,-6.681
8,Cc1cc(C)c(CNC(=O)N2CCCC2c2ccccc2)c(=O)[nH]1 (stereo not given),10.36
9,Cc1occc1C(=O)NCC(O)c1ccc(Cl)s1 (stereo not given),-1.514
10,CCc1noc(C2CCCCN2C(=O)c2ccccc2)n1 (stereo not given),1.293
11,COc1ccc(NC(C)=O)c(N2CCN(C(C)=O)CC2)n1,4.921
12,O=C(O)C(F)(F)F.c1ccc(N2CCC3(CCCN(c4ncccn4)C3)C2)nc1 (stereo not given),93.44
13,CCC(OC)C(=O)N1CCC2(CC1)c1nc[nH]c1CCN2S(C)(=O)=O (stereo not given),-9.741
14,CC(=O)N1CCC(N2CCOC[C@H]2c2nc(-c3cccnc3)c[nH]2)CC1,31.59
15,Cc1cnc(NC(=O)N2CCCCCC2)s1,-6.378
16,CC1CCCN(CCNC(=O)c2ccn(-c3ccccc3)n2)C1 (stereo not given),-2.104
17,Cc1nncn1CCNC(=O)C(C)(C)c1cccc(F)c1,-15.91
18,COCCc1ncc(CN2C[C@@H](C(=O)O)[C@H](C(C)C)C2)cn1,-10.49
19,CN(Cc1cccs1)C(=O)c1ccc(N2CCOCC2)c(F)c1,-5.296
20,O=C(c1cnc(O)cn1)N1C[C@@H]2CC[C@H](C1)N(Cc1ccccc1)C2,93.73
21,COCCNC(=O)[C@H]1CC[C@@H]2[C@@H](CCN2c2ncc(F)cn2)O1.O=C(O)C(F)(F)F,0.7223
22,Cc1cc(C(=O)NCC2CCCO2)c(C)n1-c1cccnc1 (stereo not given),-0.4746

row,Structure (SMILES),Percent Effect [%]
1,N#Cc1ccc(SCCC(=O)O)cc1,-2.439
2,Cc1ccc2[nH]nc(C(=O)NCC3CCN(Cc4c[nH]cn4)C3)c2c1 (stereo not given),-10.2
3,CN(C(=O)c1cccnc1)C1CCCN(CCc2ccccc2)C1 (stereo not given),-6.072
4,Cc1ccc(CC(NC(=O)CN(C)C2CC2)c2ccccn2)cc1 (stereo not given),-26.42
5,CC(C)CN1CCN(C(=O)NCc2cccnc2-n2cccn2)CC1,4.797
6,CCn1ccnc1CN1CCN(CC(O)c2cccc(F)c2)CC1 (stereo not given),152.7
7,Cc1cc(Cn2cc(C(C)Cc3ccc4c(c3)OCO4)nn2)n[nH]1 (stereo not given),3.819
8,Cc1cc(N(C)Cc2c(C)noc2C)n2nc(C)c(C)c2n1,-2.032
9,Cc1nonc1CN(C)c1nc(-c2ccco2)nc2c1CCN(C)CC2,97.89
10,Cn1ccnc1CN1CCOC[C@H]1c1nc(C(C)(C)C)co1,-3.783
11,Cc1nc(C)n(CC2CCCCN2Cc2nnc(C3CC3)o2)n1 (stereo not given),1.656
12,Cc1nn(C)c2ncc(NC(=O)N(C)Cc3cc(Cl)cn3C)cc12,-3.854
13,COC(=O)c1ccc(F)c(S(=O)(=O)Nc2ccc(C(N)=O)cc2)c1,8.532
14,O=C(N1CCCO1)[C@]12COC[C@H]1CN(Cc1nccs1)C2.O=C(O)C(F)(F)F,-2.706
15,Cc1ncc2c(n1)CN(CC(=O)Nc1nccs1)CC2,121.1
16,CN(C(=O)c1cccc(NCc2cccs2)c1)C(C1CC1)C1CC1,113
17,COCCN1CCCC(O)(CN2CCN(c3cnccn3)CC2)C1=O (stereo not given),-3.22
18,Cc1ccc(S(=O)(=O)NCC(C)(C)N)c(F)c1.Cl,102.6
19,Cc1nc(C)n(CC2CCCN(Cc3cc(C#N)ccc3F)C2)n1 (stereo not given),126.4
20,O=C(O)CCc1cc2n(n1)CCCN(C(=O)c1ccc3cc[nH]c3c1)C2,-27.67
21,Cc1occc1-c1nc(-c2cccc(CN3CCOCC3)c2)no1,0.4297
22,O=C1CCC2(CCNCC2)CN1CCCNc1cccnc1,-8.003

row,Structure (SMILES),Percent Effect [%]
1,Cc1c[nH]c(C2CCCN2C(=O)CCc2c(C)n[nH]c2C)n1 (stereo not given),109.7
2,CNc1cc2c(nn1)CCN(C(=O)c1cc(F)cc(F)c1)C2,8.008
3,Cc1cc(=O)[nH]c(NCCNC(=O)CN2CCCCCC2)n1,0.3352
4,Cc1ccccc1C(CC(=O)NCc1n[nH]c(N)n1)c1ccccc1 (stereo not given),-7.585
5,CC(NCC1CCN(CCO)CC1)c1ccc(OC(F)(F)F)cc1 (stereo not given),5.514
6,CN(Cc1ccco1)c1ccc(-c2nccn2C)nn1,-4.631
7,CC(C)CN1CCN(C(=O)c2cc(=O)c3ccccc3[nH]2)CC1,-0.8051
8,O=C(CSCc1ccccn1)NCC1CC1,22.7
9,CCS(=O)(=O)c1ccc(N2CCC(NC(=O)CCC(C)C)CC2)cc1,4.61
10,CCN(CC(O)c1ccc(C)cc1)C(=O)NC(C)C (stereo not given),91.44
11,NC(=O)CN1CC[C@@]2(O)CCCC[C@H]2[C@@H]1c1ccc2c(c1)OCO2,128.7
12,COc1ccc(CN2C[C@@H](F)[C@@H](OCc3nc4cnccc4[nH]3)C2)cn1,-7.55
13,Cc1nc(N2CCOCC2)nc2c1CCN(Cc1nccn1C)CC2.O=C(O)C(F)(F)F,110.5
14,O=c1n(Cc2ccc(C(F)(F)F)cc2)nc2ncccn12,133.4
15,CN(Cc1cccc(F)c1)C(=O)CS(=O)(=O)Cc1c(Cl)cccc1Cl,-4.804
16,CC(=O)N1N=C(c2cccs2)OC1C(=O)NCCc1cccc(Cl)c1 (stereo not given),135.3
17,Cc1ccc(F)cc1NS(=O)(=O)c1cc2c(c(C(=O)O)c1)OCCO2,117.8
18,CC(=O)c1cc(CC(=O)NCc2c(F)cccc2F)cs1,-9.682
19,C[C@@H]1CN(Cc2nc(C(N)=O)no2)CC[C@@]1(O)C1CCOCC1,-5.887
20,CCN1CCN(C(=O)CCC2CCN(C(=O)CCSC)CC2)CC1,1.019
21,CNC(=O)CN1CC[C@H]2CN(C(=O)c3cccn3C)C[C@H]2C1.O=C(O)C(F)(F)F,94.61
